Experiment [1] addresses Tyrosine-protein kinase SYK (Homo sapiens) (UniProt P43405). The conditions noted are these: at 10 µM.
Experiment [2] has as its target T1, Mitogen-activated protein kinase kinase kinase 7 (Homo sapiens) (UniProt O43318).
T1 sequence (whole entry): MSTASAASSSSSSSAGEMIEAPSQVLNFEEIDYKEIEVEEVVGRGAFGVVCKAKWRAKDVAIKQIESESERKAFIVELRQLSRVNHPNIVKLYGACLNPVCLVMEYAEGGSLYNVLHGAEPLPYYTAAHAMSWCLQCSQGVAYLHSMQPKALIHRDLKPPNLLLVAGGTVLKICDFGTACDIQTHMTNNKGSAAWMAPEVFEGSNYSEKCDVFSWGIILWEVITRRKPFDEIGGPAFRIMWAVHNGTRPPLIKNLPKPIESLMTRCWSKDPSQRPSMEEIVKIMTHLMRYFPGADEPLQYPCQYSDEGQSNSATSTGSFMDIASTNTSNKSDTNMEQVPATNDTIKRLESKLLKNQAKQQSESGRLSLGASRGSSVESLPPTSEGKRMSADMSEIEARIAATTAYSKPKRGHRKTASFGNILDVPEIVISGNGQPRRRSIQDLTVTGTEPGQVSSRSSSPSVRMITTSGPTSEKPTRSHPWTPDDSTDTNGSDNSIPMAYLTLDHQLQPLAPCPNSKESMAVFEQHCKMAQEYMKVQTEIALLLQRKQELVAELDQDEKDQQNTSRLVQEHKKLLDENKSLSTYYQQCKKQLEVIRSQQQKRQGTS
The conditions noted are these: at 1 µM.

Experiment [3] has as its target T1, Mitogen-activated protein kinase kinase kinase 7 (Homo sapiens). The conditions noted are these: at 10 µM.
The target in experiment [4] is T2, Serine/threonine-protein kinase TAO1 (Homo sapiens) (UniProt Q7L7X3).
T2 sequence (whole entry): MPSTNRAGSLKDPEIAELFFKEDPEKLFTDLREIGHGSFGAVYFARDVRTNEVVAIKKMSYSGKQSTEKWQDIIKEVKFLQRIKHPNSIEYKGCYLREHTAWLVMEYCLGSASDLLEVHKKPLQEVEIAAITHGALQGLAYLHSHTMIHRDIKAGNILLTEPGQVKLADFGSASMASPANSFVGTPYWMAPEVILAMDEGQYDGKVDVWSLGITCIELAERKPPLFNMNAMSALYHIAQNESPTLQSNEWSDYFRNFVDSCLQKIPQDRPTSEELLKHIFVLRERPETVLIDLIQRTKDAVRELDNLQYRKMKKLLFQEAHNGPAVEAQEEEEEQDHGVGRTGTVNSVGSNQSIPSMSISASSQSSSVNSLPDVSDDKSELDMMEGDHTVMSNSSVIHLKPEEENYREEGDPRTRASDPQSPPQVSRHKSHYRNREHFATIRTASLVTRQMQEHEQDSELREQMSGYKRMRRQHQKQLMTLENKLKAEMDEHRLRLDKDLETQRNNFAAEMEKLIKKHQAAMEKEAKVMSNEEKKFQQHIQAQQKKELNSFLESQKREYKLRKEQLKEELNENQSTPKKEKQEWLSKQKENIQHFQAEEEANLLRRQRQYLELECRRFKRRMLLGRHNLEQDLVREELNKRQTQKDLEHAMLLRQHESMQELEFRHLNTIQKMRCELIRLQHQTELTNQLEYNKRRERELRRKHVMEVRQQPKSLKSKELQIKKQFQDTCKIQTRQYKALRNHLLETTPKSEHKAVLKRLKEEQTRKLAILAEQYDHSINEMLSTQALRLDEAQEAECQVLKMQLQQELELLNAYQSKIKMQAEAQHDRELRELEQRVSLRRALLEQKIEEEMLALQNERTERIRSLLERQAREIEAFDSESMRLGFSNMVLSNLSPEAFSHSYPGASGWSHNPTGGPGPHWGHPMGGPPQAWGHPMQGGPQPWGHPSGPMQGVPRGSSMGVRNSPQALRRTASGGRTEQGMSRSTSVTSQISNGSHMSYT
The following applies: at 10 µM.

Experiment [5] concerns the target T3, Serine/threonine-protein kinase TBK1 (Homo sapiens) (UniProt Q9UHD2).
T3 sequence (whole entry): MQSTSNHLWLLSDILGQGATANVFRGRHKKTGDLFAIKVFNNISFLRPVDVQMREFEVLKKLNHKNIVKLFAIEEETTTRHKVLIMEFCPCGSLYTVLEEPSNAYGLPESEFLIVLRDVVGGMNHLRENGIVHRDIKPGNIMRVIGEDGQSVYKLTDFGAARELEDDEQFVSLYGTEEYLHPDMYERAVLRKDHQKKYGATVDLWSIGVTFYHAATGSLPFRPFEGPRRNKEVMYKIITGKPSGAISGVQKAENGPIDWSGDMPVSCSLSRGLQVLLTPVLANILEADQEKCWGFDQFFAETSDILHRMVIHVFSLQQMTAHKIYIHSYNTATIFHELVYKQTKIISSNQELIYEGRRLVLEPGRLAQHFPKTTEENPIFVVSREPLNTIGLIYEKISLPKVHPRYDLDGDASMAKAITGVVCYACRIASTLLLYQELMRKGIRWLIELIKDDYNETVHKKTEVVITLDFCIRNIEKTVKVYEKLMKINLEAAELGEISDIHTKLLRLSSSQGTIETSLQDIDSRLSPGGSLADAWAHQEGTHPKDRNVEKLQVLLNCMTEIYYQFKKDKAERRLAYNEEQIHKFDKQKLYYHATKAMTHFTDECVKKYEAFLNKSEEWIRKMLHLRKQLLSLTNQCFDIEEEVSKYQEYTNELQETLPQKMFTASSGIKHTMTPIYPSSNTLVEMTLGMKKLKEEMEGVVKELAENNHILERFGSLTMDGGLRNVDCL
The following applies: at 1 µM.

Experiment [6] has as its target T3, Serine/threonine-protein kinase TBK1 (Homo sapiens). The following applies: at 10 µM.
The target in experiment [7] is T4, Inhibitor of nuclear factor kappa-B kinase subunit beta (Homo sapiens) (UniProt O14920).
T4 sequence (whole entry): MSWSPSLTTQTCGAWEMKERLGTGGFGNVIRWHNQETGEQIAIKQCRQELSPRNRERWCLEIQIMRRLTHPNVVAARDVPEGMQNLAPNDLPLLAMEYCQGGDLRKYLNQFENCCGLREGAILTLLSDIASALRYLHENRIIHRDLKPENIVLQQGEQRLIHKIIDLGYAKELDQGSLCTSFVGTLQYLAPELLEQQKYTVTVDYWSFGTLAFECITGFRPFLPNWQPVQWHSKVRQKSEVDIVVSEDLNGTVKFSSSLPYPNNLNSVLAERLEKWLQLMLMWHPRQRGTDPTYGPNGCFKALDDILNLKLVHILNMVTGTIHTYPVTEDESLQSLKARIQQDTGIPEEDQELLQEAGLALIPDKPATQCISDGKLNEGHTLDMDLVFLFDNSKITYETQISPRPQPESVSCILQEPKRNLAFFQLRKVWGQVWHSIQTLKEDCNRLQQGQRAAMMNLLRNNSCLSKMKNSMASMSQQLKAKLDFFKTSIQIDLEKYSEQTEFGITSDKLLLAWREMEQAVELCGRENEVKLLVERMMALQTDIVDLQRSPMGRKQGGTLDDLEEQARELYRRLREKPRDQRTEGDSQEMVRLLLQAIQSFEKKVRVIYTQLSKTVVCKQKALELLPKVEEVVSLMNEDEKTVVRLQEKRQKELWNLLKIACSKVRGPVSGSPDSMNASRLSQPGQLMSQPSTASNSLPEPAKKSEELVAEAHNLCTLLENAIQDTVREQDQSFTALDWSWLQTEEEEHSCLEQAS
The following applies: at 1 µM.

The target in experiment [8] is T4, Inhibitor of nuclear factor kappa-B kinase subunit beta (Homo sapiens). The following applies: at 10 µM.

Take `COc1cc2ncc(-c3ccccc3)nc2cc1OC`: the residual activity came out at 100% in experiment [1]; 98% in experiment [2]; 82% in experiment [3]; 91% in experiment [4]; 91% in experiment [5]; 76% in experiment [6]. Further, the residual activity in experiment [7] and in experiment [8] was 95% each time.

(Values after ChEMBL document CHEMBL2218924, “A broad activity screen in support of a chemogenomic map for kinase signalling research and drug discovery” (Biochem J, 2013).)
